Compound activity: PubChem, National Center for Advancing Translational Sciences (NCATS)
DRD3 agonist: agonists of human D3 dopamine receptor; P35462; D3R DiscoveRx beta-arrestin cells, luminescence, 90 min; max activation, %; hit rate 0.58% among 410,000; AID 652048; in the data active = max activation above about 30%; also: 0% is about no effect
Target sequence (P35462 whole entry, looked up): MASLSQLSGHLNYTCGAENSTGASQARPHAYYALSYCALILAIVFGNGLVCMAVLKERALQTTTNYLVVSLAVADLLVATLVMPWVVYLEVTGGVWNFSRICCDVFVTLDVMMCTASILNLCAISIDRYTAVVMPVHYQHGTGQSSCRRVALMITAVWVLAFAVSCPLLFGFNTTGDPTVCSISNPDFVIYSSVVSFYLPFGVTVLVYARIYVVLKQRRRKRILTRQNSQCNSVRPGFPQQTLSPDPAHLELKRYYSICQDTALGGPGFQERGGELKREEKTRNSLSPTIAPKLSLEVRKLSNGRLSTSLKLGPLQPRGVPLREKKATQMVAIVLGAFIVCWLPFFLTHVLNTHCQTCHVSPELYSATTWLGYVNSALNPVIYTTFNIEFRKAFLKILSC
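Agonist mode: compounds and dopamine controls were applied to plated cells for 90 min at 37 degrees C after an overnight attachment at 1500 cells/well. Luminescent read-out followed 30 - 60 minutes at room temperature with DiscoveRx detection reagent.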
KB-3-1 tox: kills parental KB-3-1 adenocarcinoma cells. KB-3-1 viability, CellTiter-Glo ATP luminescence, 72 h. Potency, µM (highest dose often 46.1 µM), most hits filed as cytotoxic. hit rate 1.4% among 400,000. AID 1347075; also: potency is read from the fitted curve at half-maximal effect; % is scaled to controls: 0 for no effect and ±100 for the full control effect; nearly all actives have a fitted effect of over 60% in size
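Screening of KB-3-1 cells (DMEM, 10% FBS, phenol-red free) ran from lowest to highest compound concentration; after 72 h at 37 °C viability was read luminescently and curves fitted.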
KB-V1 MDR tox: KB-V1 MDR subline cytotoxicity. AID 1347076. KB-V1 MDR cells viability, CellTiter-Glo, 72 h. Potency, µM (titrated, usually from 46.1 µM), most hits filed as cytotoxic. hit rate 3.4% among 400,000; also: potency is read from the fitted curve at half-maximal effect; % is scaled to controls: 0 for no effect and ±100 for the full control effect; nearly all actives have a fitted effect of over 60% in size
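Cytotoxicity via CellTiter-Glo luminescence after 72 h compound exposure at 37 degrees C. Cells: drug-selected KB-V1 line, DMEM phenol-red free plus 10% FBS. Compounds tested at multiple concentrations; normalized data fitted to concentration-effect curves.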
SW480 rereplic: induces DNA re-replication in SW480 colon adenocarcinoma cells; hit rate 1.8% among 340,000; AID 624297; SW480 DNA re-replication, Hoechst DNA content imaging, 48 h; Potency, µM (series often up to 46.1 µM), for the others: at the highest dose re-replication activation, usual class: activators; also: potency is read from the fitted curve at half-maximal effect; % of control where 0% means no effect; nearly all actives have a fitted effect of over 55% in size
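Image-based DNA-content assay: after two days of treatment, nuclei were labelled with the DNA dye Hoechst and imaged, and hits were compounds raising the count of nuclei showing high fluorescence intensity.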
D3 antag: blocks the human D3 dopamine receptor. D3R cells, DiscoveRx beta-arrestin luminescence, antagonist mode; active compounds read low. max response, negative = inhibition, %. hit rate 2.5% among 360,000. AID 652054; in the data active = max response below about -50%; inconclusive = no clear call, values can overlap the other calls; also: % is scaled to controls: 0 for no effect and ±100 for the full control effect
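Cells expressing the human receptor were seeded at 1500 cells/well, incubated overnight at 37 degrees C in 5% CO2, then exposed to library compounds with dopamine controls for 90 minutes at 37 degrees C before luminescent detection.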
MCF10A rerep: induces DNA re-replication in MCF 10a normal breast cells; MCF 10A DNA re-replication, Hoechst nuclear intensity, 48 h; Potency, µM (highest dose often 46.1 µM), for inactives: top-dose activity, positive = re-replication, actives largely listed as activators; hit rate 2.9% among 350,000; AID 624296; also: potency is read from the fitted curve at half-maximal effect; % of control where 0% means no effect; nearly all actives have a fitted effect of over 50% in size
Starred values were filed as active, the others as inactive; i = inactive; ? = inconclusive; / = not tested or not shown; ! = not active in a repeat. Sampled rows, rich in hits. Any-hit rate of the full collection: about 8.9%. Unless noted, calls follow the shape of the dose curve; as a rule, active = well fitted curve in the direction sought with a large enough effect; inconclusive = small, poorly fitted or top-dose-only effect, or another doubt; inactive = no such curve, though single readings can be large; an effect the other way counts as inactive or inconclusive.

SMILES	DRD3 agonist	KB-3-1 tox	KB-V1 MDR tox	SW480 rereplic	D3 antag	MCF10A rerep
COc1cccc(C(=O)Nc2cc(-c3ccccc3)no2)c1	-10	i	i	/	/	/
CCOC(=O)c1csc(NC(=O)c2ccc(S(=O)(=O)N(C)C)cc2)n1	1	i	21µM*	1%	-11	-6%
O=C(COC(=O)c1cccc(S(=O)(=O)N2CCOCC2)c1)c1ccccc1	0	i	i	0%	9	0%
Cc1ccccc1NC(=O)Cn1nnc(C(=O)NCc2ccco2)c1N	4	18µM*!	?	15µM*	-4	?
O=C(COc1ccccc1Br)NC(=O)NC1CCCC1	-9	i	i	15µM*	0	-15%
COc1ccccc1NC(=O)C(=O)NCCc1csc(-c2cccc(F)c2)n1	-7	i	i	/	/	/
Cn1nnc(NC(=S)NC(=O)c2ccco2)n1	-17	i	i	-35%	-72*	-3%
C/C(N)=C(/C#N)C(=O)COC(=O)[C@@H](NC(=O)c1ccccc1Cl)C(C)C	7	i	i	-56%	10	2.1µM*
CC1=C(/C=N/Nc2ccc([N+](=O)[O-])cc2[N+](=O)[O-])C(C)(C)CCC1	2	16µM*	?	2%	23	15%
O=C(Cn1nnc(-c2ccccc2NC(=O)c2ccco2)n1)Nc1ccccc1	3	i	i	?	6	?
O=C(CNC(=O)c1ccc2c(c1)OCO2)N/N=C(Br)/C=C/c1ccccc1	-33	?	i	?	?	9.2µM*
CCOC(=O)c1cc2c(=O)n3ccccc3nc2n(CCOC)c1=NC(=O)C(C)(C)C	-6	i	i	?	8	27%
CCc1nn(CC(=O)NCc2ccco2)c(=O)c2cc3cc(F)ccc3n12	8	i	i	/	/	/
CC(C)c1nn2c(=O)cc(COC(=O)c3ccccc3NC(=O)C3CCCCC3)nc2s1	-11	/	/	/	/	/
CN(C)c1ccc(-c2ccc3ccccc3n2)cc1	/	i	i	/	/	/
COc1ccc(C2CC(=O)c3cc(-c4nc(-c5ccc(Cl)cc5)cs4)c(=O)[nH]c3C2)cc1 (centres undefined)	4	i	i	/	/	/
N#Cc1nc(Nc2cc(F)cc(F)c2)c2ncn(CCO)c2n1	/	15µM*	?	/	/	/
O=C(O)CCc1ccc(-c2ccccc2)n1-c1cccc(Br)c1	-1	i	i	/	/	/
COc1ccc(CCNC(=O)c2c(C)noc2C)cc1	0	i	i	-2%	-100*	-1%
Cc1ccc(-n2ncc(C#N)c2/N=C/N2CCCCCC2)cc1	2	i	i	-1%	63	?
O=C(Nc1ccc2sccc2c1)c1ccc(Cl)s1	-8	i	i	-2%	0	18µM*
CC1Sc2ccccc2N(CC(=O)N(C(C)C)C(C)C)C1=O (centres undefined)	-3	i	i	1%	-70*	-2%
COc1ccccc1NC(=O)c1cc2cc(Br)ccc2cc1O	8	18µM*	?	-3%	22	?
CCSc1oc(-c2cccs2)nc1S(=O)(=O)c1ccc(Br)cc1	7	i	i	/	/	/
Cc1cccc(NC(=O)CCS(=O)(=O)c2ccc3c(c2)n(C)c(=O)c(=O)n3C)c1C	9	/	/	/	/	/
SMILES	DRD3 agonist	KB-3-1 tox	KB-V1 MDR tox	SW480 rereplic	D3 antag	MCF10A rerep
O=CNc1cc(-c2ccccc2Oc2ccccc2)cn2c(-c3ccc(F)cc3)cnc12	-9	?	?	/	0	/
CCOC(=O)N1CCc2c(sc(N)c2C#N)C1	60*	i	?	10%	7	2%
O=C(/C=C/c1ccco1)NC(=S)Nc1ccccc1	-4	i	i	18%	-6	25%
COc1ccc(-n2c(C)cc(C(=O)COc3ccc(C)nc3[N+](=O)[O-])c2C)cc1	-3	?	?	?	13	21µM*
Cc1ccccc1CSc1nnc2[nH]c(=O)cc(-c3ccccc3)n12	5	/	/	/	/	/
Cc1c(N)cc[n+](CC(=O)c2ccccc2)c1C	23	5.2µM*	?	?	12	-14%
COc1ccc2c(c1)CC/C(=C/c1ccccn1)C2=O	-9	i	i	?	-24	?
COc1ccc(NC(=O)CN2C(=O)CCc3cc(S(=O)(=O)N4CCOCC4)ccc32)c(OC)c1	-1	i	?	/	/	/
O=C1C=CC(=O)c2c(O)c(N3CCN(CCO)CC3)c(Cl)c(O)c21	-25	5.2µM*	?	0.65µM*	-121*	0%
Nc1ccc(/C=C/c2nc3ccccc3s2)cc1	/	i	?	/	/	/
COc1ccc(-n2cc3c(c2-c2cccc(Br)c2)c(=O)n(C)c(=O)n3C)cc1OC	-3	i	i	/	/	/
Cc1ccc(N2C(=O)c3ccccc3C2=O)cc1	1	i	i	3%	?	-12%
CCOc1ccccc1NC(=O)CC1Nc2cc(C)c(C)cc2NC1=O (centres undefined)	-5	i	?	?	-17	18µM*
COc1ccc(-c2nc3ccc(C)cn3c2CC2CCCCC2)cc1OC	-3	?	i	/	4	/
NNCCc1ccccc1	-21	i	i	0%	-113*	?
COc1ccc(CCNC(=O)c2ccc(Cn3c(SCc4ccccc4)nc4cccnc43)cc2)cc1	9	i	i	/	/	/
Cc1ccc(F)cc1-c1cc(C(=O)NCc2cc(C(F)(F)F)cc(C(F)(F)F)c2)[nH]n1	-13	i	i	/	-70*	/
Cc1cc(C(=O)CN2CCN(CC(=O)Nc3cccc(F)c3)CC2)c(C)n1C1CC1	0	i	10µM*	-2%	-10	-6%
O=C(Nc1cccc(Cl)c1)NC1CC2CCC(C1)N2Cc1ccco1 (centres undefined)	-2	i	i	-1%	-67*	9%
CCCNc1nc(-c2ccccc2)c(C(=O)OCC)cc1C#N	-18	?	i	16µM*	-16	12µM*
